The values that follow come from PubChem BioAssay (NCI).

The experiment can be described thus: NCI Yeast Anticancer Drug Screen. Data for the rad52 strain (AID 147).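 Further: 0% = growth of vehicle-treated control cultures.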 The following applies: S. cerevisiae rad52 mutant growth inhibition, hits give high values. The protocol: Growth inhibition of yeast strains with defined genetic alterations is measured as a screen for potential anti-cancer activity. Selected strains with alterations in DNA damage repair or cell cycle control were exposed to compounds and growth inhibition was measured relative to vehicle treated controls. The strain used in this assay is rad52

This is part of a sample that, as a whole, favours compounds with a hit. Of some 79,000 tested, about 15% had one in any assay. A number with no mark means an inactive call. The source made the active and inactive calls. No stated cut-off is given here; in the data, active means growth inhibition above about 70%; inactive means the rest.

In the case of `Cc1ccc(CSC(N)=Nc2ccccc2)cc1C`, the growth inhibition reads like this: (at 1.2 µM) 20%; (at 3.7 µM) 21%; (at 11.0 µM) 21%; (at 33.0 µM) 24%; (at 100.0 µM) 30%.

Take `CC(C)=CC(=O)O[C@@H]1CC(C)(C)CC2C3=CCC4[C@]56CC[C@](O)(OC5)C(C)(C)C6CC[C@@]4(C)C3(C)CC[C@]21C(=O)O` (stereo not given in full): the growth inhibition reads like this: (at 1.2 µM) 2%; (at 3.7 µM) 37%; (at 11.0 µM) 80% (active); (at 33.0 µM) 93% (active); (at 100.0 µM) 92% (active).

As to `COc1ccccc1/C=C1\Sc2scc(-c3cccc([N+](=O)[O-])c3)[n+]2C1=O`, the growth inhibition runs as follows: (at 1.2 µM) 31%; (at 3.7 µM) 80% (active); (at 11.0 µM) 98% (active); (at 33.0 µM) 97% (active); (at 100.0 µM) 93% (active).

With `CC1=C(C)Cc2c(O)ccc(O)c2C1`, the growth inhibition (at 1.2 µM) is 1%; the growth inhibition (at 3.7 µM) was 12%; the growth inhibition (at 11.0 µM) is 25%; the growth inhibition (at 33.0 µM) is 20%; the growth inhibition (at 100.0 µM) is 61%.

With `CC(=O)OCc1ccc(O)c(C=O)c1`, the growth inhibition was 1% (at 1.2 µM); 1% (at 3.7 µM); -10% (at 11.0 µM); 18% (at 33.0 µM); 57% (at 100.0 µM).

In the case of `CC(=O)Cc1ccc[cH-]1.[Fe+2].c1cc[cH-]c1`, the growth inhibition (at 1.2 µM) was 5%; the growth inhibition (at 3.7 µM) is 7%; the growth inhibition (at 11.0 µM) was 9%; the growth inhibition (at 33.0 µM) is 18%; the growth inhibition (at 100.0 µM) was 46%.

`COc1cc(C2SCC(=O)N2c2nnc(C(F)(F)F)s2)cc(OC)c1OC` (stereo not given): the growth inhibition is -1% (at 1.2 µM); -3% (at 3.7 µM); -2% (at 11.0 µM); -3% (at 33.0 µM); -5% (at 100.0 µM).

Turning to `CC(=O)N/N=C/C(C)(C)C(C)(C)/C=N/NC(C)=O`, the growth inhibition is, setting by setting: (at 1.2 µM) -1%; (at 3.7 µM) -5%; (at 11.0 µM) -32%; (at 33.0 µM) 38%; (at 100.0 µM) 97% (active).
